Measured values from the supplement of paper PMC6555819.

tested on: LXRb:RXRa (NR concentration 270 nM, RXRa partner concentration 90 nM); experiment: PBM binding z-score (relative to random genomic background probes); higher = stronger binding; sequences stand for … in GC…GCGATTGACAGCGTAGAATGAAGG
Experimental: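 Protein-binding microarray (Agilent 4x180K custom design, double-stranded 60-nt probes: 5' GC cap, 34-nt variable region, 24-nt constant primer region; full probe sequence given). Purified or IVT nuclear receptor:RXRα heterodimers (3:1 NR:RXRα, mostly 270:90 nM) or homodimers were incubated for 1 h in PBS with 2% milk and no ligand, then detected with Alexa488 antibodies. Fluorescence from o1-orientation probes (~5 replicates averaged) was converted to z-scores against 500 random hg19 background probes. Variable regions are seed direct-repeat (DR0–DR5) sites, all their single-nucleotide variants and half-site ablations.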

| Sequence | PBM binding z-score |
| --- | --- |
| GCTGCTAGGTCAACTGATGGTCACCTAAAGCTCG | 2.31 |
| TAGCCTAGGTCATGCGGGACAGTATAGTGTCGGC | 1.88 |
| AGAATGGGGTTATACGTAGATCAGGGAAGAAAGT | 4.38 |
| TCTATTAGTTGATTAGGGCAACCGAAACAGCGGA | 0.544 |
| CCTGCGAGGTCATGGTCAGCTAATCTACAGTATG | 4.6 |
| CTCGAAAGGTCGTGCTCAGATGAGTATACCAAAC | 3.44 |
| CCTTACGGGTCACTCCAGGTTATATCATCGGAGT | 5.38 |
| AATAAAGGGTCATCGTAGGCCAGAGTACGCACAG | 5.46 |
| CCTACTGGGCCTAAGGTCATTGATTCCAATGCTC | 3.36 |
| TCTCGGAGGACACAAAGGTCAGAGCTTTCCAGAG | 3.15 |
| GCTAGTTGGTCAGTAAAAGGTGACACACCGGTCG | 0.263 |
| AATACAGGGTCACGAGGCCAGAGTAGGTACGAAT | 4.97 |
| CGAACTAGGTCAAGGACAGTAAATCTCCGCACGC | 1.45 |
| CGTCAAAGATCAAGGTAACGTAACAGAAAGCAGC | 0.0744 |
| GCTGCGAGGTCAACTGATGGTCAGCTAAAGCTCG | 5.07 |
| CCTAGTTGTTCAGGAGGTCACACACCGGATATGA | 3.76 |
| ATATGTAGGTTAGCTGGGGTCATTCACACTAGGC | 5.1 |
| TCTGCTAGGTCATCGATGGTCAGCTAATCTGCTA | 1.73 |
| AGAATGAGGTCACCAAAGATCAGGGAAACGCTTG | 5.13 |
| CAAACCAGGTCAAAGGTCAAAGTCGAGCCAACCA | 7.49 |
| CGAACTACGTCATCCAGGACAGTGAATACATTGA | -0.00555 |
| AGAATGAGGTCAAGATCAGGGAAACAGAATACAT | 5.08 |
| TACCCTAGGTCATTGGGCCAGTATAGTACGCATC | 4.07 |
| CCTTACGGGTCACGTGGTTATAGCACGACGAGCG | 3.48 |
